Screen size: about 5,500 compounds; about 2,000 (36%) were called active. About 18% were inconclusive and are not listed. No stated cut-off is given here; in the data, active means normalized growth mostly below about 0.91 (no sharp cut-off); inconclusive means no clear call, values can overlap the other calls; inactive means mostly above about 0.92. This is one part of the list.
Assay: chemical genetic growth profiling, strain panel (AID 1159580);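 further: tested at 20 µM; growth read once vehicle control cultures reached saturation at 30 °C; 1 = growth at the plate median or of vehicle wells; lower values mean less growth of the strain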
Conditions: growth OD

Measured: normalized growth

CC(C)CC1C(=O)N2CCC[C@H]2C2(O)O[C@](NC(=O)C3C=C4c5cccc6[nH]c(Br)c(c56)C[C@H]4N(C)C3)(C(C)C)C(=O)N12 (stereo partly specified)
inactive: S. cerevisiae deletion strains, locus YKL009W, strain mrt4, active compounds read low 0.983 | S. cerevisiae deletion strains, locus YKL068W, active compounds read low 0.97 | S. cerevisiae deletion strains, locus YKL085W, strain MDH1 (second series), active compounds read low 0.963 | S. cerevisiae deletion strains, locus YKL085W, strain MDH1, active compounds read low 0.963 | S. cerevisiae deletion strains, locus YKL160W, strain elf1, active compounds read low 0.993 | S. cerevisiae deletion strains, locus YKL190W, strain CNB1, active compounds read low 0.979 | S. cerevisiae deletion strains, locus YKR001C, strain vps1, active compounds read low 0.989 | S. cerevisiae deletion strains, locus YKR026C, strain gcn3, active compounds read low 0.998 | S. cerevisiae deletion strains, locus YKR091W, strain srl3, active compounds read low 0.979 | S. cerevisiae deletion strains, locus YLL001W, strain dnm1, active compounds read low 0.988 | S. cerevisiae deletion strains, locus YLL026W, active compounds read low 0.977 | S. cerevisiae deletion strains, locus YLL041C, strain sdh2, active compounds read low 0.982 | S. cerevisiae deletion strains, locus YLR027C, strain aat2, active compounds read low 0.977 | S. cerevisiae deletion strains, locus YLR039C, strain RIC1, active compounds read low 0.905 | S. cerevisiae deletion strains, locus YLR058C, strain SHM2, active compounds read low 0.988 | S. cerevisiae deletion strains, locus YLR102C, strain apc9, active compounds read low 0.973 | S. cerevisiae deletion strains, locus YLR113W, strain HOG1, active compounds read low 0.945 | S. cerevisiae deletion strains, locus YLR221C, strain rsa3, active compounds read low 0.983 | S. cerevisiae deletion strains, locus YLR258W, strain gsy2, active compounds read low 0.997 | S. cerevisiae deletion strains, locus YLR262C, strain YPT6 (second series), active compounds read low 0.944 | S. cerevisiae deletion strains, locus YLR262C, strain YPT6, active compounds read low 0.951 | S. cerevisiae deletion strains, locus YLR268W, strain sec22, active compounds read low 0.98 | S. cerevisiae deletion strains, locus YLR320W, strain mms22, active compounds read low 0.982 | S. cerevisiae deletion strains, locus YLR330W, strain CHS5, active compounds read low 0.975 | S. cerevisiae deletion strains, locus YLR342W, strain FKS1 (second series), active compounds read low 0.995 | S. cerevisiae deletion strains, locus YLR342W, strain FKS1, active compounds read low 0.983 | S. cerevisiae deletion strains, locus YLR357W, strain rsc2, active compounds read low 0.933 | S. cerevisiae deletion strains, locus YLR370C, strain arc18, active compounds read low 0.966 | S. cerevisiae deletion strains, locus YLR371W, strain rom2, active compounds read low 0.977 | S. cerevisiae deletion strains, locus YLR384C, strain iki3, active compounds read low 0.987 | S. cerevisiae deletion strains, locus YLR418C, strain cdc73, active compounds read low 0.978 | S. cerevisiae deletion strains, locus YML016C, strain PPZ1, active compounds read low 0.983 | S. cerevisiae deletion strains, locus YML032C, strain rad52, active compounds read low 0.982 | S. cerevisiae deletion strains, locus YML120C, strain ndi1, active compounds read low 0.992 | S. cerevisiae deletion strains, locus YML124C, strain tub3, active compounds read low 0.973 | S. cerevisiae deletion strains, locus YMR058W, strain fet3, active compounds read low 0.973 | S. cerevisiae deletion strains, locus YMR078C, strain ctf18, active compounds read low 0.98 | S. cerevisiae deletion strains, locus YMR125W, strain sto1, active compounds read low 0.99 | S. cerevisiae deletion strains, locus YMR129W, active compounds read low 0.977 | S. cerevisiae deletion strains, locus YMR205C, strain PFK2, active compounds read low 0.97 | S. cerevisiae deletion strains, locus YMR223W, strain ubp8, active compounds read low 0.986 | S. cerevisiae deletion strains, locus YMR231W, strain pep5, active compounds read low 0.99 | S. cerevisiae deletion strains, locus YMR263W, strain SAP30, active compounds read low 0.981 | S. cerevisiae deletion strains, locus YMR307W, strain GAS1, active compounds read low 1.07 | S. cerevisiae deletion strains, locus YNL067W, strain RPL9B, active compounds read low 0.988 | S. cerevisiae deletion strains, locus YNL071W, strain lat1, active compounds read low 0.993 | S. cerevisiae deletion strains, locus YNL128W, strain TEP1, active compounds read low 0.97 | S. cerevisiae deletion strains, locus YNL153C, strain GIM3, active compounds read low 0.986 | S. cerevisiae deletion strains, locus YNL183C, strain NPR1, active compounds read low 0.938 | S. cerevisiae deletion strains, locus YNL209W, strain ssb2, active compounds read low 0.989 | S. cerevisiae deletion strains, locus YNL233W, strain BNI4, active compounds read low 0.986 | S. cerevisiae deletion strains, locus YNL248C, strain rpa49, active compounds read low 0.993 | S. cerevisiae deletion strains, locus YNL250W, strain rad50, active compounds read low 0.952 | S. cerevisiae deletion strains, locus YNL271C, strain bni1, active compounds read low 0.976 | S. cerevisiae deletion strains, locus YNL298W, strain CLA4, active compounds read low 0.986 | S. cerevisiae deletion strains, locus YNL307C, strain MCK1, active compounds read low 0.981 | S. cerevisiae deletion strains, locus YNL322C, strain KRE1 (second series), active compounds read low 0.992 | S. cerevisiae deletion strains, locus YNL322C, strain KRE1, active compounds read low 0.978 | S. cerevisiae deletion strains, locus YNR049C, strain mso1, active compounds read low 0.971 | S. cerevisiae deletion strains, locus YNR052C, strain pop2, active compounds read low 1 | S. cerevisiae deletion strains, locus YOL006C, strain TOP1, active compounds read low 1.02 | S. cerevisiae deletion strains, locus YOL012C, strain htz1 0.94 | S. cerevisiae deletion strains, locus YOL147C, strain pex11, active compounds read low 0.969 | S. cerevisiae deletion strains, locus YOR001W, strain rrp6, active compounds read low 0.997 | S. cerevisiae deletion strains, locus YOR061W, strain CKA2, active compounds read low 0.98 | S. cerevisiae deletion strains, locus YOR069W, strain VPS5, active compounds read low 0.983 | S. cerevisiae deletion strains, locus YOR070C, strain gyp1, active compounds read low 0.985 | S. cerevisiae deletion strains, locus YOR080W, strain dia2, active compounds read low 0.974 | S. cerevisiae deletion strains, locus YOR083W, strain WHI5, active compounds read low 0.995 | S. cerevisiae deletion strains, locus YOR106W, strain vam3, active compounds read low 1.07 | S. cerevisiae deletion strains, locus YOR136W, strain idh2, active compounds read low 0.987 | S. cerevisiae deletion strains, locus YOR144C, strain elg1, active compounds read low 0.979 | S. cerevisiae deletion strains, locus YOR184W, strain ser1, active compounds read low 0.995 | S. cerevisiae deletion strains, locus YOR231W, strain MKK1, active compounds read low 0.981 | S. cerevisiae deletion strains, locus YOR265W, strain rbl2, active compounds read low 0.971 | S. cerevisiae deletion strains, locus YOR270C, strain vph1, active compounds read low 1.07 | S. cerevisiae deletion strains, locus YOR290C, strain snf2, active compounds read low 0.977 | S. cerevisiae deletion strains, locus YOR316C, strain cot1, active compounds read low 0.976 | S. cerevisiae deletion strains, locus YPL051W, strain arl3, active compounds read low 0.985 | S. cerevisiae deletion strains, locus YPL055C, strain LGE1, active compounds read low 1 | S. cerevisiae deletion strains, locus YPL078C, strain atp4, active compounds read low 0.984 | S. cerevisiae deletion strains, locus YPL106C, strain sse1, active compounds read low 0.941 | S. cerevisiae deletion strains, locus YPL240C, strain hsp82, active compounds read low 0.99 | S. cerevisiae deletion strains, locus YPL241C, strain CIN2, active compounds read low 0.988 | S. cerevisiae deletion strains, locus YPL256C, strain CLN2, active compounds read low 0.99 | S. cerevisiae deletion strains, locus YPR119W, strain clb2, active compounds read low 0.988 | S. cerevisiae deletion strains, locus YPR141C, strain kar3, active compounds read low 0.938 | S. cerevisiae deletion strains, locus YPR163C, strain tif3, active compounds read low 0.975 | S. cerevisiae deletion strains, locus YPR167C, strain met16, active compounds read low 0.97 | S. cerevisiae deletion strains, strain wtn01, active compounds read low 0.975 | S. cerevisiae strains, strain wild type, active compounds read low 0.983
